Test results published in PubChem BioAssay (EPA / NIEHS).
Results filed as inconclusive are left out. Calls of active or inactive are those of the source. The calls were made as follows: active = hit-call score of the fitted dose curve at least 0.9, where 1 is the maximum; inconclusive = response in the unintended direction; inactive = score below 0.9.

These compounds were tested against human Peripheral-type Benzodiazepine Receptor (PBR), TSPO (gene 706) (UniProt P30536) (assay: NVS_MP_hPBR: NovaScreen (NVS) Membrane Protein Assay for human Peripheral-type Benzodiazepine Receptor (PBR) (AID 2283331)).
Method: NVS_MP_hPBR is a biochemical, single-readout assay that uses extracted gene-proteins from Human colonic cell membranes in a tissue-based cell-free assay. Measurements were taken 1 hour after chemical dosing in a 48-well plate.NVS_MP_hPBR is one of one assay component(s) measured or calculated from the NVS_MP_hPBR assay. It is designed to make measurements of radioligand binding, a form of binding reporter, as detected with scintillation counting signals by Filter-based radiodetection technology.Data from the assay component NVS_MP_hPBR was analyzed into 1 assay endpoint. This assay endpoint, NVS_MP_hPBR, was analyzed in the positive analysis fitting direction relative to DMSO as the negative control and baseline of activity. Using a type of binding reporter, loss-of-signal activity can be used to understand changes in the binding as they relate to the gene TSPO. Furthermore, this assay endpoint can be referred to as a primary readout, because the performed assay has only produced 1 assay endpoint. To generalize the intended target to other relatable targets, this assay endpoint is annotated to the transporter intended target family, where the subfamily is cholesterol transporter.
Binding assays used specific radioligands (tritiated, iodinated) with non-radioactive competitive displacement ligands in agonist or antagonist protocols (as indicated) and various reference compounds and inhibitors to titrate specific binding to receptors and transporters. Most enzyme assays (CYPs, kinases, phosphatases, proteases, HDACs) used recombinant protein and specific substrates (fluorescence mostly, some colorimetric and radioactive) and inhibitors, followed by a biochemical separation of substrate and product. All assays for the biochemical HTS were initially run in duplicate at a single concentration (10 uM for CYP450 assays and 25 uM for all others). […] Each assay was run with positive and negative controls, and concurrent controls on every plate. The follow-up (secondary) screen tested active chemical-pairs in concentration series, as well as a few additional assays not tested in the primary screen, some selected negative inactives, and several cases re-run in the concentration series for confirmatory purposes.

Chain of human Peripheral-type Benzodiazepine Receptor (PBR), TSPO (gene 706) (P30536 whole entry, looked up): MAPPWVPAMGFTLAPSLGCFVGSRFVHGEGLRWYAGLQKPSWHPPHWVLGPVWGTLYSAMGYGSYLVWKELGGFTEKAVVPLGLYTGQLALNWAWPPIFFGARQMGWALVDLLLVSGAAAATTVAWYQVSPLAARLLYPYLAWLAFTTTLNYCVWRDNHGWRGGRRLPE

SMILES	AC50	outcome
CCCCOCN(C(=O)CCl)c1c(CC)cccc1CC	6.37 µM (active)	–
COP(=S)(OC)Oc1ccc([N+](=O)[O-])c(C)c1	25 µM (active)	–
CN=C=S	–	inactive
CC1(C)C(C(=O)OC(C#N)c2cccc(Oc3ccccc3)c2)C1(C)C (centres undefined)	–	inactive
Cc1nc(N(C)C)nc(OC(=O)N(C)C)c1C	12.1 µM (active)	–
COc1ccc(-c2ccccc2)cc1NNC(=O)OC(C)C	0.149 µM (active)	–
CC(C)=CC1C(C(=O)OCc2coc(Cc3ccccc3)c2)C1(C)C (centres undefined)	–	inactive
COCC(C)N(C(=O)CCl)c1c(C)csc1C (centres undefined)	9.66 µM (active)	–
Clc1nc(Cl)nc(Nc2ccccc2Cl)n1	14.9 µM (active)	–
COCC(=O)N(c1c(C)cccc1C)C(C)C(=O)OC (centres undefined)	–	inactive
COC(=O)N(C(=O)N1CO[C@@]2(C(=O)OC)Cc3cc(Cl)ccc3C2=N1)c1ccc(OC(F)(F)F)cc1	0.292 µM (active)	–
CCNP(=S)(OC)O/C(C)=C/C(=O)OC(C)C (centres undefined)	17.5 µM (active)	–
Cc1c(COC(=O)[C@@H]2[C@H](/C=C(\Cl)C(F)(F)F)C2(C)C)cccc1-c1ccccc1	–	inactive
CC(C)NC(=O)N1CC(=O)N(c2cc(Cl)cc(Cl)c2)C1=O	8.8 µM (active)	–
CCN(CC)C(=O)C(C)Oc1cccc2ccccc12 (centres undefined)	1.11 µM (active)	–
CCOP(=O)(OCC)Oc1nc(Cl)c(Cl)cc1Cl	4.32 µM (active)	–
CCOP(=S)(OCC)Oc1nc(Cl)n(C(C)C)n1	–	inactive
OC(c1ccc(Cl)cc1)(c1ccc(Cl)cc1)C(Cl)(Cl)Cl	–	inactive
O=C(Nc1ccccc1-c1ccc(Cl)cc1)c1cccnc1Cl	–	inactive
CC1(C)C(C=C(Cl)Cl)C1C(=O)OC(C#N)c1cccc(Oc2ccccc2)c1 (centres undefined)	14.9 µM (active)	–
COP(=S)(OC)SCn1nnc2ccccc2c1=O	17.5 µM (active)	–
CCN(CC)c1nc(C)cc(OP(=S)(OC)OC)n1	14 µM (active)	–
CC(C)Oc1cccc(NC(=O)c2ccccc2C(F)(F)F)c1	0.824 µM (active)	–
CCCCC(O)(Cn1cncn1)c1ccc(Cl)cc1Cl (centres undefined)	–	inactive
COC(=O)c1c(C(F)F)nc(C(F)(F)F)c(C2=NCCS2)c1CC(C)C	–	inactive
CCCCC(C#N)(Cn1cncn1)c1ccc(Cl)cc1 (centres undefined)	–	inactive
CCOC(=O)C(C)OC(=O)c1cc(Oc2ccc(C(F)(F)F)cc2Cl)ccc1[N+](=O)[O-] (centres undefined)	8.41 µM (active)	–
N#Cc1c[nH]cc1-c1cccc2c1OC(F)(F)O2	–	inactive
CC(C)(C)C(=O)C(Oc1ccc(Cl)cc1)n1cncn1 (centres undefined)	44 µM (active)	–
